Source: PubChem BioAssay (Tox21)
Calls of active or inactive are those of the source. Entries that show only a call come without a potency. Calls come from the whole dose curve.

target: Gonadotropin-releasing hormone receptor (Homo sapiens) (UniProt P30968); experiment: Human gonadotropin-releasing hormone receptor (GnRHR) small molecule agonists, calcium flux assay in GnRHR-HEK293 cells (AID 1920063); settings: calcium flux fluorescence, agonist mode; series mostly up to 57.6 µM; note: nearly all actives have a fitted effect of over 35% in size
Sequence (P30968 whole entry, looked up): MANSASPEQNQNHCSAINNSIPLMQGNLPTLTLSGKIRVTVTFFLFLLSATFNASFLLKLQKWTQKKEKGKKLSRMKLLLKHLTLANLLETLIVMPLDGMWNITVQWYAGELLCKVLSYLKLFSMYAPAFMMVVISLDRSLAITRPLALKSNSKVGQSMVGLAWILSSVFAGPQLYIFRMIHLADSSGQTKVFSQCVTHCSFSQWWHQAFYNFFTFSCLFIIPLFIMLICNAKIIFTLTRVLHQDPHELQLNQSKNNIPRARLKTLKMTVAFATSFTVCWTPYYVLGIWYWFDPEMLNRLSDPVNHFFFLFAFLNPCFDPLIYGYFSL
Summary of the method: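 Fluorescence kinetics (480 nm excitation, 540 nm emission; 3 min, 1 s steps) report calcium mobilisation in human GnRHR-HEK293 cells in agonist mode. Dye incubation: 1 h, 37 C.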

SMILES | Potency
OC[C@H]1O[C@@H]2O[C@H]3[C@H](O)[C@@H](O)[C@@H](O[C@H]4[C@H](O)[C@@H](O)[C@@H](O[C@H]5[C@H](O)[C@@H](O)[C@@H](O[C@H]6[C@H](O)[C@@H](O)[C@@H](O[C@H]7[C@H](O)[C@@H](O)[C@@H](O[C@H]8[C@H](O)[C@@H](O)[C@@H](O[C@H]9[C@H](O)[C@@H](O)[C@@H](O[C@H]1[C@H](O)[C@H]2O)O[C@@H]9CO)O[C@@H]8CO)O[C@@H]7CO)O[C@@H]6CO)O[C@@H]5CO)O[C@@H]4CO)O[C@@H]3CO | inactive
CCCCCCCCCCCCOC(C)=O | inactive
S=C(S)NCCNC(=S)S | inactive
C=Cc1ccc(C(C)(C)C)cc1 | inactive
CCN[C@H]1C[C@H](C)S(=O)(=O)c2sc(S(N)(=O)=O)cc21 | inactive
O=c1c2ccccc2oc2ccccc12 | inactive
Nc1ncn([C@H]2C[C@H](O)[C@@H](CO)O2)c(=O)n1 | inactive
CC(=O)Nc1ccc(S(=O)(=O)Cl)cc1 | inactive
CC(C)(C)C(=O)CCc1ccc(Cl)cc1 | inactive
CC(=O)NNC(C)=O | inactive
O=[N+]([O-])c1ccc(Cl)cc1Cl | inactive
OCC1CC=CCC1 (stereo not given) | inactive
C=CCN(CC=C)CC=C | inactive
O=C(Cl)c1c(Cl)cccc1Cl | inactive
NCCCN(CCO)CCO | inactive
CC1=C(C(=O)O)N2C(=O)[C@@H](NC(=O)[C@H](N)C3=CCC=CC3)[C@H]2SC1 | inactive
C#CC(O)C(CC)CCCC (stereo not given) | inactive
C=C1CCC2CC1C2(C)C (stereo not given) | inactive
CC(C)CCOCc1ccccc1 | inactive
CC1(C)C(=O)N(Cl)C(=O)N1Br | inactive

SMILES | Potency
CCOc1ccc(OCC)c(Cl)c1 | inactive
c1ccc(-c2nc[nH]c2-c2ccccc2)cc1 | inactive
CCOc1ccc2nc(S(N)(=O)=O)sc2c1 | inactive
O=C1CC[C@@H](C(=O)O)N1 | inactive
CCCCC(CC)C(=O)OCCOCCOCCOCCOC(=O)C(CC)CCCC (stereo not given) | inactive
O=C(O)CNC(=O)CNC(=O)CNC(=O)CSC(=O)c1ccccc1 | inactive
CC(O)CC(C)O (stereo not given) | inactive
Clc1sc(Cl)c(Cl)c1Cl | inactive
C/C=C(\C)C(C)=O | inactive
CC1=NN(c2cccc(S(=O)(=O)O)c2)C(=O)C1 | inactive
C=CCOC(=O)c1ccc(C(=O)OCC=C)c(C(=O)OCC=C)c1 | inactive
Cc1ccc(N)cc1S(=O)(=O)O | inactive
CC(C)(CO)[N+](=O)[O-] | inactive
C[Si](C)(C)O[Si](O)(O)O | inactive
CC(Cc1ccccc1)(NC(=O)CN)c1ccccc1 (stereo not given) | inactive
N[C@@H](CCC(=O)O)C(=O)O | inactive
C=C(C)C1CC=C(C)C(=O)C1 (stereo not given) | inactive
CC(CO)(CO)[N+](=O)[O-] | inactive
NNC(=O)CP(=O)(c1ccccc1)c1ccccc1 | inactive
C=CCCC(=O)O | inactive
